Assay results from the supplement of paper PMC7156485.
± gives the standard deviation of the averaged measurements.

What was measured:
Conditions in all cases: concentration: 10 µM; 24 h
[1] = tested on: HCC1569; test: cell number relative to DMSO (% of DMSO); higher = more cells (less growth inhibition / toxicity)
Procedure, shortened: (§1)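 H1.0 nuclear intensity or cell number is expressed as percent of the plate control, with the median of replicates taken. HCC1569 and TDF cells were treated with compounds at 10 µM for 24 h at 37 °C, in triplicate, then fixed and immunostained for H1.0 with DAPI as a nuclear stain. HCC1569 values were smoothed to correct for positional effects.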

[2] = tested on: TDF; test: as above
Procedure, shortened: as §1

[3] = tested on: TDF; test: H1.0 immunofluorescence intensity relative to DMSO (% of DMSO); higher = stronger H1.0 induction, active = 120 or more
Procedure, shortened: as §1

[4] = tested on: HCC1569; test: H1.0 immunofluorescence intensity relative to DMSO (% of DMSO); higher = stronger H1.0 induction, active = 140 or more
Procedure, shortened: as §1
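Throughout, for H1.0 immunofluorescence intensity relative to DMSO: TDF is a line of transformed human dermal fibroblasts of mesenchymal origin.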
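Throughout, for cell number relative to DMSO: TDF denotes transformed human dermal fibroblasts of mesenchymal origin.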

Row | Compound | cell number [1] | cell number [2] | H1.0 immunofluorescence intensity [3] | H1.0 immunofluorescence intensity [4]
1 | NNC(=O)c1ccncc1 [Isoniazid] | 105 | 104 | 89.6 (inactive) | 110 (inactive)
2 | O=C(NC(Cc1ccccc1)C(=O)CCl)OCc1ccccc1 [Z-L-Phe chloromethyl ketone] | 54.9 | 52.5 | 120 (inactive) | 116 (inactive)
3 | CC(C)Cc1ccc(C(C)C(=O)O)cc1 (racemic) | 103 | 112 | 95.4 (inactive) | 97.7 (inactive)
4 | CC(N)(Cc1ccc(O)c(O)c1)C(=O)O [L-alpha-Methyl DOPA] | 96.4 | 98.5 | 91.3 (inactive) | 86.8 (inactive)
5 | CC(C)=CCCC(C)=CCCC(C)=CCSc1ccccc1C(=O)O [Farnesylthiosalicylic acid] | 93.9 | 99.9 | 90.7 (inactive) | 94.5 (inactive)
6 | N#Cc1ccc(C(c2ccc(C#N)cc2)n2cncn2)cc1 [Letrozole] | 100 | 103 | 96.8 (inactive) | 102 (inactive)
7 | CC1OC(OCC2OC(Oc3cc(O)c4c(c3)OC(c3ccc(O)c(O)c3)CC4=O)C(O)C(O)C2O)C(O)C(O)C1O (stereo not drawn) [Eriocitrin] | 101 | 119 | 89 (inactive) | 84 (inactive)
8 | CC(C=Cc1cccc(Oc2ccc(F)cc2)c1)N(O)C(N)=O (stereo not drawn) | 102 | 101 | 102 (inactive) | 89.2 (inactive)
9 | Oc1cc(O)c2c(c1)OC(c1ccc(O)c(O)c1)C(O)C2 (single isomer, unassigned; (-)) [(-)-Epicatechin] | 102 | 106 | 100 (inactive) | 89.2 (inactive)
10 | CC(C)N(CCC(=O)c1ccc2ccccc2c1)Cc1ccccc1.Cl | 96.2 | 92.5 | 102 (inactive) | 119 (inactive)
11 | CCCOC(=O)c1c(-c2ccccc2)nc(CC)c(C(=O)SCC)c1CCC | 102 | 90.7 | 93.7 (inactive) | 96.3 (inactive)
12 | COc1cc2nccc(Oc3ccc(NC(=O)Nc4cc(C)on4)c(Cl)c3)c2cc1OC.O [VEGFR Tyrosine Kinase Inhibitor IV] | 82.4 | 90.7 | 94 (inactive) | 121 (inactive)
13 | O=C1C(Cl)=C(N2C(=O)CCC2=O)C(=O)c2ccccc21 [MEK Inhibitor II] | 98.9 | 110 | 90.5 (inactive) | 121 (inactive)
14 | C=C1CC23CC1(O)CCC2C12C=CC(O)C(C)(C(=O)O1)C2C3C(=O)O (single isomer, unassigned; (+)) [(+)-Gibberellic acid] | 108 | 112 | 98.6 (inactive) | 89.5 (inactive)
15 | Cn1sc(=O)n(Cc2ccccc2)c1=O [GSK-3b Inhibitor I] | 98.9 | 102 | 98.3 (inactive) | 134 (inactive)
16 | CCC(Sc1nnc2c(n1)[nH]c1ccccc12)C(=O)N1c2ccccc2Sc2ccccc21 (stereo not drawn) | 96.4 | 96.3 | 103 (inactive) | 700 (active)
17 | CNNCc1ccc(C(=O)NC(C)C)cc1 [Procarbazine] | 102 | 106 | 92.4 (inactive) | 108 (inactive)
18 | CC1CCC2C(C)C(OC(=O)CCC(=O)O)OC3OC4(C)CCC1C32OO4 (stereo not drawn) [Artesunate] | 87.2 ± 1.8 | 88.2 ± 5.5 | 99.1 (inactive) | 124 (inactive)
19 | O=C(O)c1ccccc1Nc1cccc(C(F)(F)F)c1 [Flufenamic acid] | 103 | 105 | 91.9 (inactive) | 106 (inactive)
20 | O=C1OC(=CBr)CCC1c1cccc2ccccc12 (stereo not drawn) [Bromoenol lactone] | 97.3 | 100 | 94.5 (inactive) | 112 (inactive)
21 | C[N+](C)(C)CCOC(N)=O [Carbamylcholine] | 103 | 107 | 93.3 (inactive) | 99.8 (inactive)
22 | C=C(C)C1CC=C(C(=O)O)CC1 (single isomer, unassigned; (-)) [(-)-Perillic acid] | 104 | 104 | 95.9 (inactive) | 99.9 (inactive)
23 | C[C@H](C(=O)O)c1cccc(C(=O)c2ccccc2)c1 [(S)-(+)-Ketoprofen] | – | – | 99 (inactive) | 100 (inactive)
24 | Cc1ccccc1N(C)C(=O)c1ccc(S(=O)c2nccs2)c([N+](=O)[O-])c1 (stereo not drawn) | 9.73 | 4.15 | – | 131 (inactive)
